Measurements reported in PubChem BioAssay (Tox21).
Inconclusive results are not listed. The source made the active and inactive calls. Unless noted, the call rests on the fitted dose curve; in most records, active means well fitted curve in the direction sought with a large enough effect in the repeat runs; inconclusive means weak or mixed curves; inactive means no such curve, though single readings can be large; an effect the other way counts as inactive or inconclusive.

Tests used:
[1] = target: Thyrotropin-releasing hormone receptor (Homo sapiens) (UniProt P34981); assay: qHTS assay to identify small molecule agonists of the thyrotropin-releasing hormone receptor (TRHR) signaling pathway (AID 1346891; calls by dose curve; further: series mostly up to about 58 µM; on the % scale 0 is the no-effect control and ±100 the full control effect)
Outline: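 HEK293 cells expressing TRHR plated 18 h at 37 C/5% CO2, calcium dye-loaded 2 h at 37 C, then compound added (agonist mode); kinetic calcium fluorescence read 3 min at 1 s intervals; 15 concentrations in triplicate.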

[2] = Caspase-3/7 induction in HepG2 cells by small molecules, qHTS assay (AID 1346978); further: on the % scale 0 is the no-effect control and ±100 the full control effect; nearly all actives have a fitted effect of over 15% in size
Outline: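 Wild-type HepG2 cells (2,000/well) were settled 5 h at 37 C, 5% CO2, then exposed to compounds in DMSO for 17 h. Caspase-3/7 activity was read by luminescence 30 min after adding Caspase-Glo 3/7 reagent at room temperature.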

[3] = Caspase-3/7 induction in CHO-K1 cells by small molecules, qHTS assay (AID 1346980); further: on the % scale 0 is the no-effect control and ±100 the full control effect; nearly all actives have a fitted effect of over 15% in size
Outline: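 Wild-type cells were seeded at 1,500 per well and settled 5 hr at 37 C, 5% CO2, then exposed to DMSO-dissolved compounds for 17 hr. Caspase-Glo 3/7 reagent was added, and luminescence was read after 30min at room temperature.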

[4] = Caspase-3/7 induction in HepG2 cells by small molecules, qHTS cell viability counter screen (AID 1346981); further: nearly all actives have a fitted effect of over 30% in size; further: potency means the concentration at half of the fitted maximal effect; on activity change, negative = cytotoxicity: series mostly up to about 92 µM; on the % scale 0 is the no-effect control and ±100 the full control effect
Outline: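 Steps: seed 2,000 HepG2 cells per well; incubate 5 hr at 37 C; pin-add compounds in DMSO; incubate 16 hr; add CellTiter-Fluor; after 1 hr at 37 C and 5% CO2, read fluorescence.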

[5] = target: Nuclear receptor subfamily 1 group I member 2 (Homo sapiens) (UniProt O75469); assay: Human pregnane X receptor (PXR) small molecule agonists, qHTS assay (AID 1346982); further: nearly all actives have a fitted effect of over 35% in size; further: potency means the concentration at half of the fitted maximal effect; on activation: on the % scale 0 is the no-effect control and ±100 the full control effect
Outline: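 Agonist mode qHTS: PXR-Luc HepG2 cells plated 5 hr before DMSO-dissolved compounds were pinned in, cultured 24 hr at 37 C, 5% CO2; ONE-Glo luminescence readout.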

[6] = target: Cytochrome P450 2D6 (Homo sapiens) (UniProt P10635); assay: Cytochrome P450 Family 2 Subfamily D Member 6 (CYP2D6) small molecule antagonists: luciferase reporter qHTS assay (AID 1671196); further: nearly all actives have a fitted effect of over 50% in size; further: potency means the concentration at half of the fitted maximal effect
Outline: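 P450-Glo format: CYP2D6 converts a proluciferin substrate to luciferin in an NADPH-driven reaction lasting 1 h at room temperature. Light output, proportional to CYP2D6 activity, reflects interference by test chemicals.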

[7] = target: Cytochrome P450 1A2 (Homo sapiens) (UniProt P05177); assay: Cytochrome P450 Family 1 Subfamily A Member 2 (CYP1A2) small molecule antagonists: luciferase reporter qHTS assay (AID 1671199); further: nearly all actives have a fitted effect of over 50% in size; further: potency means the concentration at half of the fitted maximal effect; on activity change, negative = inhibition: series mostly up to about 120 µM; on the % scale 0 is the no-effect control and ±100 the full control effect
Outline: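 Inhibition of CYP1A2 conversion of proluciferin to luciferin, detected by luminescence. Reaction run 1 h at room temperature with NADPH regeneration after brief compound preincubation.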

[8] = target: Voltage-gated inwardly rectifying potassium channel KCNH2 (Homo sapiens) (UniProt Q12809); assay: Human Ether-a-go-go-Related Gene (hERG) channel small molecule antagonists: fluorescence cell-based qHTS assay (AID 1671200); further: nearly all actives have a fitted effect of over 50% in size; further: potency means the concentration at half of the fitted maximal effect
Outline: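 hERG-U2OS cells plated overnight at 37 C, loaded with FluxOR II dye 1 h at RT in dark; after 10 min, thallium stimulus added. Fluorescence (480/540 nm) read kinetically for 2 min at 1 s intervals.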

[9] = target: Cytochrome P450 3A4 (Homo sapiens) (UniProt P08684); assay: Cytochrome P450 Family 3 Subfamily A Member 4 (CYP3A4) small molecule antagonists: luciferase reporter qHTS assay (AID 1671201); further: nearly all actives have a fitted effect of over 50% in size; further: potency means the concentration at half of the fitted maximal effect
Outline: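 P450-Glo CYP3A4 luminescent assay: compounds preincubated 10 min at room temperature with enzyme and proluciferin substrate, NADPH regeneration added, 1 h room-temperature reaction, stopped with luciferin detection reagent; luminescence read after 20 min. Ketoconazole positive control.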

[10] = Human pregnane X receptor (PXR) small molecule agonists, qHTS cell viability counter screen (AID 1346977)
Outline: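 PXR-Luc HepG2 cells (2,000/well, 5% charcoal-stripped FBS) preincubated 5 hr, then exposed to compounds 24 hr at 37 C. Viability read in the same wells by CellTiter-Fluor fluorescence, reagent added at 23 hr, 1 hr incubation.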

[11] = Caspase-3/7 induction in CHO-K1 cells by small molecules, qHTS cell viability counter screen (AID 1346979); further: nearly all actives have a fitted effect of over 35% in size; further: potency means the concentration at half of the fitted maximal effect
Outline: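 Wild-type CHO-K1 cells (1,500/well) treated with compound after 5 h plating; after 16 h at 37C, viability read as CellTiter-Fluor fluorescence following 1 h reagent incubation, in the same wells as the caspase read.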

[12] = target: Cytochrome P450 2C19 (Homo sapiens) (UniProt P33261); assay: Cytochrome P450 Family 2 Subfamily C Member 19 (CYP2C19) small molecule antagonists: luciferase reporter qHTS assay (AID 1671197); further: nearly all actives have a fitted effect of over 65% in size; further: potency means the concentration at half of the fitted maximal effect
Outline: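 P450-Glo CYP2C19 screening system; proluciferin substrate; DMSO compound stocks; 10 min RT preincubation; NADPH regeneration, 1 h at 37C; luciferin detection reagent, 20 min RT; luminescence as RLU.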

[13] = target: Cytochrome P450 2C9 (Homo sapiens) (UniProt P11712); assay: Cytochrome P450 Family 2 Subfamily C Member 9 (CYP2C9) small molecule antagonists: luciferase reporter qHTS assay (AID 1671198); further: nearly all actives have a fitted effect of over 50% in size; further: potency means the concentration at half of the fitted maximal effect
Outline: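 CYP2C9 activity was measured with a P450-Glo proluciferin substrate. Enzyme–substrate mix was held with compound for 10 min at room temperature, then NADPH regeneration solution was added for 1 h at 37C. Luciferin product was read as luminescence.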

[14] = target: Nuclear receptor subfamily 1 group I member 2 (Rattus norvegicus) (UniProt Q9R1A7); assay: Rat pregnane X receptor (rPXR) activation by small molecules, qHTS assay (AID 1346983); details: rPXR luciferase reporter cells, One-Glo luminescence, 24 h; max activation: hits give high values; further: on the % scale 0 is the no-effect control and ±100 the full control effect; nearly all actives have a fitted effect of over 20% in size
Outline: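 Cell-based rPXR luciferase reporter assay, 2,000 cells per well, rested 5hr at 37 C before compound addition in DMSO, then 24 hr at 37 C. One-Glo reagent was added and luminescence read after 30 min at room temperature.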

[15] = target: Nuclear receptor subfamily 1 group I member 2 (Homo sapiens) (UniProt O75469); assay: Human pregnane X receptor (PXR) activation by small molecules, qHTS assay (AID 1346985); further: potency means the concentration at half of the fitted maximal effect; nearly all actives have a fitted effect of over 40% in size
Outline: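 DPX-2 cells (HepG2 co-transfected with a PXR response element and a CYP3A4-promoter luciferase construct) were seeded at 2,000 per well, rested 5 hr at 37C, then exposed to DMSO-dissolved compounds for 24 hr. Activation was read as luciferase luminescence.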

Sequence of Cytochrome P450 2C19 (Homo sapiens) (P33261 whole entry, looked up): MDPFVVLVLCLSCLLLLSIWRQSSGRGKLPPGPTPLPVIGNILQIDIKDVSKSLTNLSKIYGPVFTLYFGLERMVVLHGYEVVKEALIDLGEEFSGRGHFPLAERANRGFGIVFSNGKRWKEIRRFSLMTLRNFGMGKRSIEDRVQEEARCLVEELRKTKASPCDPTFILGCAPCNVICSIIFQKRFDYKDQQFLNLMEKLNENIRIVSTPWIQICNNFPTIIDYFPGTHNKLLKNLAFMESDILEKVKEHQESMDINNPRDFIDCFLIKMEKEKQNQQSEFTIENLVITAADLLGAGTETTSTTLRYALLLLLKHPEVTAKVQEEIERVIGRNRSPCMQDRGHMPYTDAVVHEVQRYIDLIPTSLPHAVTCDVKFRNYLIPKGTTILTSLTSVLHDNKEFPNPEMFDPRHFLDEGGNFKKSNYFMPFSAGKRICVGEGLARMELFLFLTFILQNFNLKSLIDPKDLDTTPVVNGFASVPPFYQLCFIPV
Sequence of Cytochrome P450 1A2 (Homo sapiens) (P05177 whole entry, looked up): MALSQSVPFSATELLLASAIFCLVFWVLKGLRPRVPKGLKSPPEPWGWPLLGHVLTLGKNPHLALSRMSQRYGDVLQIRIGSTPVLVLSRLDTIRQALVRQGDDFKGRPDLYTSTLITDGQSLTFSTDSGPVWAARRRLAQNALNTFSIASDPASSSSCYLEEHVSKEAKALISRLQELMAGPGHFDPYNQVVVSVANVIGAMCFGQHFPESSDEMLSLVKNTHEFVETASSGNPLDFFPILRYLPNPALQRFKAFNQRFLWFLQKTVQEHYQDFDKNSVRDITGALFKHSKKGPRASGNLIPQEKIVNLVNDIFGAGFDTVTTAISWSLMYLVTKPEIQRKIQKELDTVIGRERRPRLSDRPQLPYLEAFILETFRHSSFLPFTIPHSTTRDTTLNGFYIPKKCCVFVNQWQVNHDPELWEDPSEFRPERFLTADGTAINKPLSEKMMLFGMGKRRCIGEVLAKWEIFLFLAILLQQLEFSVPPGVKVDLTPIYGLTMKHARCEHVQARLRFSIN
Sequence of Cytochrome P450 3A4 (Homo sapiens) (P08684 whole entry, looked up): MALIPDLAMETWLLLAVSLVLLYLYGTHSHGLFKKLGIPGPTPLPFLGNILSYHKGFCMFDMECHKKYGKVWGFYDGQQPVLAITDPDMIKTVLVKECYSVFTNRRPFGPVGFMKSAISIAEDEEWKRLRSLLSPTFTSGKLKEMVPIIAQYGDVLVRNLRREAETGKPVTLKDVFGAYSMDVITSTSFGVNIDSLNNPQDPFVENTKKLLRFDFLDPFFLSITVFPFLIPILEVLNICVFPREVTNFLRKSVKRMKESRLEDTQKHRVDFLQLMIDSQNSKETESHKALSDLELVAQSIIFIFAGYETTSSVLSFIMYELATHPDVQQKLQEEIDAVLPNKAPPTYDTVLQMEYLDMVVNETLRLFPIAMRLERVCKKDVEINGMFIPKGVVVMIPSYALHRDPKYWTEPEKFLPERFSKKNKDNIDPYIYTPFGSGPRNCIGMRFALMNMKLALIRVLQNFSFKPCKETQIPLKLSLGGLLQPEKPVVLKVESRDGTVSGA
Sequence of Cytochrome P450 2D6 (Homo sapiens) (P10635 whole entry, looked up): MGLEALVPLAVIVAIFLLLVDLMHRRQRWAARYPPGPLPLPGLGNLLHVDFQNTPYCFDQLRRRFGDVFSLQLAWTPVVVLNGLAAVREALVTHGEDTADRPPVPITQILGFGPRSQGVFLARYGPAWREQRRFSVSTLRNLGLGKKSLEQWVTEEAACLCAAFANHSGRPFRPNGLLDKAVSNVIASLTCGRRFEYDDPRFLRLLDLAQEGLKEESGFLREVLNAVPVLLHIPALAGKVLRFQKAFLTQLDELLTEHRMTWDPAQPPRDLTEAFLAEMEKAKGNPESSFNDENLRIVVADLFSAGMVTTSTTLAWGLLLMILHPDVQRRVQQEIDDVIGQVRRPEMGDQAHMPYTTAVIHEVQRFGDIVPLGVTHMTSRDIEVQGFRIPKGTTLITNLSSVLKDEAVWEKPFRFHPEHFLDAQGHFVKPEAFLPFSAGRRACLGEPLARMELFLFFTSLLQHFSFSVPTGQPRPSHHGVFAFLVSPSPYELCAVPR
Sequence of Nuclear receptor subfamily 1 group I member 2 (Homo sapiens) (O75469 whole entry, looked up): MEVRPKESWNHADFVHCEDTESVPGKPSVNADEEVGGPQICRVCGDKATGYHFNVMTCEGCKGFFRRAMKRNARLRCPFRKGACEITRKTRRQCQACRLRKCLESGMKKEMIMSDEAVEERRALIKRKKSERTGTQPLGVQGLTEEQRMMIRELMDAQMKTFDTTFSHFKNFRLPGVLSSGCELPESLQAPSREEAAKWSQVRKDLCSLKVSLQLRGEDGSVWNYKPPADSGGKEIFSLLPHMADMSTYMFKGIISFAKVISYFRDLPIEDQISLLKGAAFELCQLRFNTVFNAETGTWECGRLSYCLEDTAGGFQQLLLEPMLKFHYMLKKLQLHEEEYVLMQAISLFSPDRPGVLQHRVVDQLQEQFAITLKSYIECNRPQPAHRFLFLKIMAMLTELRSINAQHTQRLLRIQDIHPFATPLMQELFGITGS
Sequence of Voltage-gated inwardly rectifying potassium channel KCNH2 (Homo sapiens) (Q12809 whole entry, looked up): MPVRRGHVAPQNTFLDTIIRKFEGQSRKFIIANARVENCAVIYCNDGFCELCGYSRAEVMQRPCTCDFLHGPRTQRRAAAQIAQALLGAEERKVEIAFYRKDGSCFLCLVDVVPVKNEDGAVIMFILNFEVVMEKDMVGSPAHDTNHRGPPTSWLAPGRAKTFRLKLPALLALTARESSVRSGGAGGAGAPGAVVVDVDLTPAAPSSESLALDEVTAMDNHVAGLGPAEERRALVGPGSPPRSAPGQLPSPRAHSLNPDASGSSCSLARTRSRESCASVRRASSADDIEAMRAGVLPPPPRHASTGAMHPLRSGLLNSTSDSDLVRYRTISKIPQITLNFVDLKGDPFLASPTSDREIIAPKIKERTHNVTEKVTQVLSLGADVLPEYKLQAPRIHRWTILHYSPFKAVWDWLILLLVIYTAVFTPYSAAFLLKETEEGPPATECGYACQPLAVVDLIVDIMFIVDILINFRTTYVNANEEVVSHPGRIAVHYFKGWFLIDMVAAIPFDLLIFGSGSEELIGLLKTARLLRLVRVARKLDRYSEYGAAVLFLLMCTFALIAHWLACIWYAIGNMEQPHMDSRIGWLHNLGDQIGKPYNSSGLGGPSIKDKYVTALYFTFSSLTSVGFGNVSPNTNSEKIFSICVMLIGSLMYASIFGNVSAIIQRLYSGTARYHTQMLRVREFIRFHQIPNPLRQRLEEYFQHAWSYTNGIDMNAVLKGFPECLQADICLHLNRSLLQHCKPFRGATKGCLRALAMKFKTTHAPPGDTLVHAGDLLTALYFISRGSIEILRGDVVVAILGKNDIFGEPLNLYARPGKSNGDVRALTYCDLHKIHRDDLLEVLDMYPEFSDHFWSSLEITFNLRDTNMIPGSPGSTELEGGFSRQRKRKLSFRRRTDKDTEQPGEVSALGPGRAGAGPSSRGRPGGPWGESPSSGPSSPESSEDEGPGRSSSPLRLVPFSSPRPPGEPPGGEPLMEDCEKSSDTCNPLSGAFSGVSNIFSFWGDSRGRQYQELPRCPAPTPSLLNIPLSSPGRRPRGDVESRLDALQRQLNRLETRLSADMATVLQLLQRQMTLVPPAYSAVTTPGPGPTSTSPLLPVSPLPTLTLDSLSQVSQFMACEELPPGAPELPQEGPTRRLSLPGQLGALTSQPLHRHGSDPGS
Sequence of Thyrotropin-releasing hormone receptor (Homo sapiens) (P34981 whole entry, looked up): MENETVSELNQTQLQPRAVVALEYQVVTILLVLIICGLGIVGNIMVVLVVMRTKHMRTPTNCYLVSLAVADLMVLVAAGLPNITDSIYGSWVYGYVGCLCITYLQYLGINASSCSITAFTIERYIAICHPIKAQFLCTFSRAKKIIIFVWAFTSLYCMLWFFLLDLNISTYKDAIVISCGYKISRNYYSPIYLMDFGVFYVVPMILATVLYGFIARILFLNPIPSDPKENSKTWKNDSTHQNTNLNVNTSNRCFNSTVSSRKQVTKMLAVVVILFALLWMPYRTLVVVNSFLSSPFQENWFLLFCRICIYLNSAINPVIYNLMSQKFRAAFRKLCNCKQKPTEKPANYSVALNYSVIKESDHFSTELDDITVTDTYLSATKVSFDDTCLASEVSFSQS
Sequence of Cytochrome P450 2C9 (Homo sapiens) (P11712 whole entry, looked up): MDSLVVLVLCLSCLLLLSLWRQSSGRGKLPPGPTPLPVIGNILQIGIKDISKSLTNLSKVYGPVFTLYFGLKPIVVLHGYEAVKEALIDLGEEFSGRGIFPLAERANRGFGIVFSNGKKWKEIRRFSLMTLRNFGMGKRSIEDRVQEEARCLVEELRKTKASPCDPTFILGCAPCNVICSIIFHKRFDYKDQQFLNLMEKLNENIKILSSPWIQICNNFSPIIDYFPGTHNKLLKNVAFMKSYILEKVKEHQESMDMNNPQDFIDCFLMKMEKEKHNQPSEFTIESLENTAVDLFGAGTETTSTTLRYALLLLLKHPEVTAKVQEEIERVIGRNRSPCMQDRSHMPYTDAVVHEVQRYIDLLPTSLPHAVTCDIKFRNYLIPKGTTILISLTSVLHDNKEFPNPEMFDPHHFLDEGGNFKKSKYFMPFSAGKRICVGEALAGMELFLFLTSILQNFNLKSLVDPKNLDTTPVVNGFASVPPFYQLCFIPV
Sequence of Nuclear receptor subfamily 1 group I member 2 (Rattus norvegicus) (Q9R1A7 whole entry, looked up): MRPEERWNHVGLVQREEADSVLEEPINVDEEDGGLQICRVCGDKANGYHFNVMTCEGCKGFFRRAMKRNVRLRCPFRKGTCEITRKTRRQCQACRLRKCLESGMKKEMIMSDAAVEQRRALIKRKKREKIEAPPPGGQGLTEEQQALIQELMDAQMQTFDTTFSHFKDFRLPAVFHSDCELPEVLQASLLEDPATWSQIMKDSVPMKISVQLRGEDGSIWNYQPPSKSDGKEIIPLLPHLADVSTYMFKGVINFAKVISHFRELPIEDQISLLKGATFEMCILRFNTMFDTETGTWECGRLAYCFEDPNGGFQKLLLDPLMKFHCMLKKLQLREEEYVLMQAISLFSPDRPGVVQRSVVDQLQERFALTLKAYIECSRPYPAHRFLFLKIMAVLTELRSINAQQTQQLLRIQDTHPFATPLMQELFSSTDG

Oc1ccc(CCNCCCCCCNCCc2ccccc2)cc1O
active: Potency [6] 15.5 µM
inactive: outcome [1] | Potency [2] | Potency [3] | Potency [4] | Potency [5] | Potency [7] | Potency [8] | Potency [9]

CCc1cnc(C(=O)O)c(C(=O)O)c1
inactive: outcome [1] | Potency [10] | Potency [11] | Potency [3] | Potency [4] | Potency [5] | Potency [6] | Potency [12] | Potency [7] | Potency [8] | Potency [9]

CCCCOc1ccc(N)cc1
active: Potency [5] 54.5 µM | Potency [6] 39.9 µM | Potency [12] 28.3 µM | Potency [13] 39.9 µM | Potency [7] 11.2 µM
inactive: outcome [1] | Potency [10] | Potency [4]

S=c1[nH][nH]c(=S)s1
active: Potency [12] 22.4 µM | Potency [13] 20 µM
inactive: outcome [1] | Potency [2] | Potency [11] | Potency [3] | Potency [4] | Potency [5] | Potency [7] | Potency [8] | Potency [9]

NC(=O)c1ccccc1C(N)=O
active: Potency [6] 40.1 µM | Potency [12] 40.1 µM | Potency [7] 28.4 µM
inactive: outcome [1] | Potency [10] | Potency [11] | Potency [3] | Potency [5] | Potency [8]

CC/C=C\CCO
inactive: outcome [1] | Potency [10] | Potency [11] | Potency [3] | Potency [4] | Potency [5] | Potency [6] | Potency [12] | Potency [7] | Potency [8]

CC(C)(C)N
inactive: Potency [10] | Potency [2] | Potency [11] | Potency [3] | Potency [4] | Potency [5] | Potency [6] | Potency [12] | Potency [13] | Potency [7] | Potency [8]

O=C1c2ccccc2C(=O)C1c1ccc2ccccc2n1
active: Potency [11] 9.59 µM | Potency [4] 6.05 µM | Potency [5] 1.91 µM | Potency [12] 3.14 µM | Potency [7] 2.22 µM | Potency [9] 1.77 µM
inactive: outcome [1] | Potency [2] | Potency [3] | Potency [6] | Potency [8]

CCCCC(CC)COCCC#N (stereo not drawn)
inactive: outcome [1] | Potency [10] | Potency [3] | Potency [4] | Potency [5] | Potency [6] | Potency [12] | Potency [7] | Potency [8] | Potency [9]

O=[N+]([O-])c1ccccc1CCO
inactive: outcome [1] | Potency [10] | Potency [11] | Potency [4] | Potency [5] | Potency [6] | Potency [12] | Potency [13] | Potency [8] | Potency [9]

COC(=O)/C=C/C(C)=C\C=C\C(C)=C\C=C\C=C(C)\C=C\C=C(C)\C=C\C(=O)O
inactive: outcome [1] | Potency [10] | Potency [11] | Potency [3] | Potency [4] | Potency [7] | Potency [8]
active: Potency [5] 54.5 µM | Potency [6] 39.9 µM

CCOc1cc(OCC)c(C(C)=O)cc1OCC
inactive: outcome [1] | Potency [2] | Potency [8]
active: Potency [11] 26.8 µM | Potency [5] 26.8 µM | Potency [12] 69.8 µM | Potency [7] 1.11 µM

Nc1nc(Cl)nc2c1ncn2[C@H]1C[C@H](O)[C@@H](CO)O1
active: Potency [5] 1.71 µM | Potency [7] 28.1 µM
inactive: outcome [1] | Potency [10] | Potency [11] | Potency [3] | Potency [6] | Potency [12] | Potency [8] | Potency [9]

OCCOc1cccc(OCCO)c1
inactive: outcome [1] | Potency [10] | Potency [11] | Potency [3] | Potency [4] | Potency [5] | Potency [6] | Potency [12] | Potency [13] | Potency [9]

CC(C)(C(=O)O)c1ccc(C(O)CCCN2CCC(C(O)(c3ccccc3)c3ccccc3)CC2)cc1 (stereo not drawn)
inactive: outcome [1] | Potency [10] | Potency [3] | Potency [4] | Potency [5]

O=[N+]([O-])c1cccc(I)c1
active: Potency [7] 31.6 µM
inactive: Potency [10] | Potency [2] | Potency [11] | Potency [3] | Potency [4] | Potency [5] | Potency [6] | Potency [12] | Potency [13] | Potency [8] | Potency [9]

COC=O
inactive: activation [1] -1.05% [at 5.23 µM] | activity change, negative = cytotoxicity [10] 3.92% [at 8.39 µM] | activity change, negative = cytotoxicity [11] 2.52% [at 8.39 µM] | activity change, negative = cytotoxicity [4] 7.73% [at 8.39 µM] | activation [5] -0.203% [at 8.39 µM] | activity change, negative = inhibition [12] 14.6% [at 10.5 µM] | activity change, negative = inhibition [13] -23.5% [at 10.5 µM] | activity change, negative = inhibition [7] -7.2% [at 10.5 µM] | activity change, negative = inhibition [8] -1.77% [at 6.97 µM] | activity change, negative = inhibition [9] 11.4% [at 10.5 µM]

COc1cccc([C@H](O)C2CCN(CCc3ccc(F)cc3)CC2)c1OC
inactive: outcome [1] | Potency [11] | Potency [3] | Potency [4] | Potency [5] | Potency [13] | Potency [7]
active: Potency [6] 2 µM

CCOCCn1c(N2CCCN(C)CC2)nc2ccccc21
inactive: outcome [1] | Potency [10] | Potency [11] | Potency [3] | Potency [4] | max activation [14] 4.1% | Potency [12] | Potency [7]
active: Potency [8] 7.56 µM

CC(C)(Cc1c[nH]c2ccccc12)NCC(O)COc1ccccc1C#N (stereo not drawn)
active: Potency [15] 28.2 µM | Potency [8] 8.49 µM
inactive: outcome [1] | Potency [11] | Potency [3] | Potency [4] | Potency [5] | max activation [14] 11.7% | Potency [12] | Potency [9]

O=S(=O)(O)c1cc(Cl)c(Cl)cc1Cl
active: Potency [13] 31.7 µM
inactive: outcome [1] | Potency [10] | Potency [11] | Potency [3] | Potency [5] | Potency [12] | Potency [8]

O=C(O)c1ccncc1
inactive: outcome [1] | Potency [2] | Potency [3] | Potency [4] | Potency [8]
